Among all 300,000 compounds or so, about 37,000 (12%) were called active. Many of the other results were omitted from the sample, so actives are more common in it than they were. A number with no mark means an inactive call. No stated cut-off is given here; in the data, active means max response mostly above about 13% (no sharp cut-off); inactive means mostly below about 14%.

The assay is described as follows: Cycloheximide Counterscreen for Small Molecule Inhibitors of Shiga Toxin. Further: read at 38.3 µM for the half of the compounds with a filed dose; 0% is about no effect. The conditions noted are these: cell reporter, cycloheximide protein synthesis inhibition counterscreen; active compounds read high. (In general: A counterscreen serves to expose hits that act by an unwanted route or on another target.)
As for `O=C(c1ccccc1)N1N=C(c2ccccc2O)CC1c1ccc(Br)cc1` (stereo not drawn), the max response was 3.47%.

For the molecule `Brc1ccccc1C1N=C(c2ccccc2)NO1` (stereo not drawn), the max response was 46.9% (active).

`CS(=O)(=O)Nc1ccc(C2=NN(S(C)(=O)=O)C(c3cccs3)C2)cc1` (stereo not drawn): the max response was 33.7% (active). Under `C/[N+]([O-])=C\c1ccc([N+](=O)[O-])o1` stands 8.46%; under `Cc1ccc(S(=O)(=O)N(CC(=O)Nc2cccnc2)c2ccc(Br)cc2)cc1`, 18.2%; under `Cc1cc(NC(=O)CSc2nc3cc(Cl)ccc3c(=O)n2Cc2ccco2)no1`, 1.42%.

On to `NCCCCC(N)C(=O)O` (stereo not drawn), for which the max response is -7.46%. As to `c1ccc(COc2ccccc2CNCc2cccnc2)cc1`, the max response is 2.03%. `COc1ccc(COC(=O)N/N=C(\C)CC(=O)Nc2ccc(Cl)cc2)cc1`: the max response is 12.4%. Then `CCN(CC)c1ccc(C(=O)OCC(=O)c2ccco2)cc1`, with 7.36%. Consider `O=C(Nc1ccc(Cl)cc1)Nc1nnc(/C=C/c2ccccc2)s1`, for which the max response is 6.47%. `O=CN1CCN(C(=O)c2ccc3c(c2)OCO3)CC1`: the max response was 16.1%. Take `Cc1nc2ccc(C(=O)N/N=C/c3ccc(O)cc3)cc2[nH]1`: the max response was 7.31%. `Oc1cccc(/C=N/Nc2ccc(Cl)nn2)c1O`: the max response is 43.2% (active). As for `Cc1ccc(CNC(=O)c2ccc(CS(=O)Cc3cccc(Cl)c3)o2)cc1` (stereo not drawn), the max response is 5.04%. For the molecule `O=C(NCc1cccs1)C1CCN(S(=O)(=O)c2ccc(Cl)cc2)CC1`, the max response was 8.38%. Regarding `Cc1ccc(C(=O)N(CC(=O)NC2CCCC2)c2ccc(F)cc2)s1`, the max response was -2.41%. Take `CCOc1ccc(NC(=O)c2nc(SCC)ncc2Cl)cc1`: the max response is -5.84%. Take `O=C(COC(=O)c1cccs1)Nc1ccccc1Cl`: the max response was -1.99%. Consider `CCOC(=O)CSc1nnc(-c2ccncc2)o1`, for which the max response was 1.84%.

Regarding `CS(=O)(=O)n1nc(-c2ccccc2)nc1NCc1ccco1`, the max response is 13.9%. Under `Cc1cc(NC(=O)c2ccco2)c(=O)n(Cc2c(F)cccc2Cl)c1` stands -2.05%; under `O=C(c1ccc[nH]c1=S)N1CCN(S(=O)(=O)c2ccc(Br)cc2Cl)CC1`, -2.01%.

As to `O=C(C[n+]1cc(-c2ccc(Cl)c(Cl)c2)n2c1CCC2)c1cccs1`, the max response is -1.98%. Then `O=C(/C=C/c1ccc2c(c1)OCO2)NCc1ccc(F)cc1`, with 9.99%; and `CCc1ccc(-c2nnn(Cc3nc4ccccc4s3)n2)cc1`, with 38.7% (active).

As to `Cc1cc(-c2n[nH]c(=S)n2-c2ccc(C)c(C)c2)no1`, the max response was 10.2%. Under `Cc1cc(=O)oc2cc(OCC(=O)N3CCN(c4ccc(F)cc4)CC3)c(Cl)cc12` stands -1.36%; under `O=C1/C(=C/c2cccs2)CCc2ccccc21`, 62.8% (active); under `CCOC(=O)n1c(SCC(=O)N(CC)CC)nc2ccccc21`, 0.246%.

Consider `Cn1c(SCc2c(F)cccc2Cl)nnc1-c1cnccn1`, for which the max response is 56.4% (active). Regarding `Cc1cc(=O)n2[nH]c(-c3cccc(Cl)c3)cc2n1`, the max response was 6.54%. Under `CC(=O)O[C@H]1c2ccccc2-c2ccccc2[C@@H]1OC(C)=O` stands 0.95%; under `O=[N+]([O-])c1ccc2oc(-c3cccc(O)c3)nc2c1`, 46.9% (active). Regarding `NNC(=O)c1cccc(COCC(F)(F)C(F)F)c1`, the max response was 9.81%. Then `CC(=O)Nc1cccc(NC(=O)c2c(-c3ccccc3)noc2C)c1`, with -1.94%; and `O=C(CCn1nnnc1CN1CCOCC1)N1CCC(c2ccccc2Cl)C1` (stereo not drawn), with -3.06%; and `COc1ccc(N(C(=O)CNC(=O)c2ccco2)C(C(=O)NCC2CCCO2)c2ccccc2)cc1Cl` (stereo not drawn), with -3.36%. Under `Cc1ccc(NC(=O)c2sccc2C)cc1[N+](=O)[O-]` stands 54.5% (active); under `COc1ccc(CN2CCC(n3nccc3NC(=O)CCCc3ccccc3)CC2)cc1C`, -6.15%. Consider `CC1CCC(NC(=O)C2c3ccccc3C(=O)N2Cc2ccc3c(c2)OCO3)CC1` (stereo not drawn), for which the max response is -1.18%. Turning to `O=C(Cc1cccs1)N/N=C/c1ccc(OCc2ccccc2)cc1`, the max response is -2.21%. Then `C=C(C)C(=O)O[C@H]1C/C(C)=C\C(=O)/C=C(\C)[C@H](O)[C@@H]2OC(=O)C(=C)[C@@H]21`, with 41.8% (active); and `O=C1CCCN1CCCNC(=S)Nc1ccc(F)c(Cl)c1`, with 11.5%; and `Cc1cc(/C=C2/SC(=O)N(CC(=O)N3CCCC3)C2=O)ccc1N1CCOCC1`, with 12.3%. Then `Cc1c(S(=O)(=O)N2CC(C)CC(C)C2)c(=O)n(C)c(=O)n1C` (stereo not drawn), with -2.35%; and `Cc1ccc(Cl)cc1NC(=O)c1ccccn1`, with 19.9% (active).

As to `O=C(NC(=O)N1CCOCC1)c1ccccc1`, the max response was 4.39%. Then `O=C(Nc1c2c(nc3ccccc13)CCCC2)c1ccccc1Br`, with -2.17%. In the case of `O=C(NCCCN1CCN(c2ccc(F)cc2)CC1)Nc1ccc([N+](=O)[O-])cc1`, the max response was 5.85%.

As for `COc1ccc(CN2CCN(Cc3cn(C)nc3-c3ccccc3)CC2CCO)c(C)c1C` (stereo not drawn), the max response is 7.91%.

On to `O=C(COc1ccc2oc3c(c2c1)CCCC3)Nc1ccccn1`, for which the max response is 28.6% (active). Then `COc1ccc2[nH]cc(/C=C(/C#N)S(=O)(=O)c3ccccc3)c2c1`, with -3.42%. Then `CCOc1ccc(-n2c(SCC(N)=O)nnc2-c2ccco2)cc1`, with -1.88%. Consider `O=C(CC1NCCNC1=O)Nc1ccc(Oc2ccccc2)cc1` (stereo not drawn), for which the max response was 30% (active). Under `CC(=O)c1nn(-c2cccc(C(F)(F)F)c2)c(=O)[nH]c1=O` stands -1.16%. `COc1ccc(CC(=O)Nc2ccc(-c3nnc(-c4ccccc4)o3)cc2)cc1`: the max response is 10.6% (active). Turning to `COc1ccc(Nc2nc(=O)[nH]nc2C)cc1`, the max response was -2.63%. Under `Cc1cc(NC(=O)Nc2ccc(Cl)cc2)n(-c2ccccc2)n1` stands 1.95%; under `CCOc1cc(NC(=O)c2ccccn2)c(OCC)cc1NC(=O)c1ccc(OC)cc1`, -3.64%. Then `COc1cc(NC(=O)c2ccc3c(c2)OCO3)ccc1NC(=O)c1cccs1`, with 17.8% (active).

On to `CN(C)/N=C/c1cc(Cl)cc([N+](=O)[O-])c1O`, for which the max response was -1.13%. As to `O=C(NCCOc1cccnc1)c1ccc(OC2CCN(Cc3ccccn3)CC2)cc1`, the max response is 10.4%.

These data come from PubChem BioAssay AID2314 (National Center for Advancing Translational Sciences (NCATS), 2010).
